According to PubChem BioAssay (NCATS):
Results filed as inconclusive are left out. Active and inactive are the calls of the source. Unless noted, the call rests on the fitted dose curve; in most records, active means well fitted curve in the direction sought with a large enough effect; inconclusive means small, poorly fitted or top-dose-only effect, or another doubt; inactive means no such curve, though single readings can be large; an effect the other way counts as inactive or inconclusive.

Columns and labels:
[1] = biological target: Lysosomal acid glucosylceramidase (Homo sapiens) (UniProt P04062); test: Glucocerebrosidase-p2 (AID 348; in the data active means potency below about 10 µM; further: potency means the concentration at half of the fitted maximal effect); conditions: purified GBA, blue fluorogenic substrate, 40 min
In short: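 Normal human glucocerebrosidase (0.2 nM) with blue fluorogenic substrate (80 uM final) in citrate/phosphate pH 5.9 with 10mM sodium taurocholate, 0.01% tween-20; 40 min RT, NaOH/glycine stop; fluorescence Ex 365/Em 440; AC50 from a titration from 0.6 nM upwards.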

[2] = AP1 Signaling Pathway (AID 357; active means well fitted curve in either direction with a large enough effect, not every such curve was filed as active;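 further: ME-180 reporter cells stimulated with EGF at its EC50 level; on the % scale 0 is the no-effect control and ±100 the full control effect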)
In short: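 A ratiometric CCF4 readout (405 nm excitation; 460 and 530 nm emission) quantified AP-1-driven beta-lactamase in ME-180 cells after 5 h with compound and EC50 EGF; AC50 values were derived for activators and inhibitors.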

[3] = Stat Signaling Pathway (AID 446; active means well fitted curve in either direction with a large enough effect, not every such curve was filed as active;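 further: ME-180 cervical cancer cells given 40 pM IL-6 alongside compound; SIE-controlled beta-lactamase reporter measured as 460/530 nm FRET emission ratio; on the % scale 0 is the no-effect control and ±100 the full control effect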)
In short: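 Compound effects on IL-6-induced STAT reporter activity were measured in ME-180 cells. After overnight culture, cells were co-treated with 40 pM IL-6 for 5 hrs before beta-lactamase substrate loading at room temperature.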

[4] = biological target: Glucocorticoid receptor (Homo sapiens) (UniProt P04150); test: GR-GFP Redistribution (AID 450;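 active means compounds whose dose series gives a full or clear partial fitted curve of increased nuclear translocation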; further: potency means the concentration at half of the fitted maximal effect); conditions: U2OS GR-GFP nuclear translocation, laser cytometry, 2 h
[5] = biological target: Glucocorticoid receptor (Homo sapiens) (UniProt P04150); test: GR-EFC Redistribution (AID 451; calls by dose curve; further: potency means the concentration at half of the fitted maximal effect); conditions: CHO-K1 GR-EFC translocation, beta-gal luminescence, 2 h
In short: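 Translocation of GR-ED fusion to nuclear EA restores b-gal, read by luminescence after 1 h room-temperature detection. Engineered CHO-K1 biosensor cells, 1,000/well, exposed 2 h at 37 C to titrations up to 46 uM final.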

[6] = biological target: Mitogen-activated protein kinase 10 (Mus musculus) (UniProt Q61831); test: JNK3 AlphaScreen Assay (AID 530; active means well fitted curve in either direction with a large enough effect, not every such curve was filed as active;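 further: kinase came from lysate of stimulated human HepG2 cells; signal reports phosphorylation of biotinylated GST-cJun 1-79 at Ser73 with 10 µM ATP; on the % scale 0 is the no-effect control and ±100 the full control effect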)
In short: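 qHTS titrations with 15 min compound pre-incubation before adding ATP (10 uM final). Read-out: AlphaScreen of Ser73-phosphorylated biotin-GST-cJun using HepG2 lysate JNK3 activated by IL-1β and TNFα.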

[7] = biological target: 3',5'-cyclic-AMP phosphodiesterase 4B (Homo sapiens) (UniProt Q07343); test: qHTS Assay for Inhibitors of PDE-IV (AID 607; active means well fitted activation curve with a large enough effect in the main read-out, with a control signal flat, not every such curve was filed as active; further: % of control where 0% means no effect)
In short: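 ACTOne HEK293 cells carry a modified cAMP-gated CNG channel and express endogenous PDE4; plated 1000 cells/well, compounds up to 22.9 uM final. Membrane-potential dye fluorescence (ex 535/em 590) was read; parental cells received 10 uM forskolin + 100 uM RO 20-1724.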

[8] = qHTS Assay for Lipid Storage Modulators (AID 1519; calls by dose curve); conditions: Drosophila S3 cells, BODIPY lipid droplet/cell ratio, laser cytometry, cells loaded with oleic acid
In short: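 Cells seeded at 5,000 per well were treated with compounds over a concentration series and loaded with oleic acid (400 uM, as added). Lipid droplet fluorescence (488 nm excitation, 500-530 nm channel) was read by laser-scanning cytometry and normalized to 20 uM Triacsin C.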

[9] = biological target: Cytochrome P450 1A2 (Homo sapiens) (UniProt P05177); test: p450-cyp1a2 (AID 410; calls by dose curve; further: potency means the concentration at half of the fitted maximal effect;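 on activity change, negative = inhibition: -100% = full effect of reference inhibitor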)
In short: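 O-Demethylation of luciferin 6' methyl ether by human CYP1A2 is monitored as luciferase luminescence. Substrate sits at Km (100uM); enzyme is 20nM. Values are scaled to 57 uM furafylline as maximal inhibition.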

[10] = NFAT Signaling Pathway (AID 444; active means well fitted curve in either direction with a large enough effect, not every such curve was filed as active;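 further: carbachol stimulus at about its EC50 of 1 µM final; on the % scale 0 is the no-effect control and ±100 the full control effect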); conditions: Jurkat NFAT-bla M1, carbachol, beta-lactamase ratio, 5 h
In short: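 Read-out: CCF4 FRET ratio (460 nm/530 nm) after 1 h RT dye loading, used for %activity and AC50 from titration series. Cells: Jurkat NFAT-β-lactamase/M1 line, treated with compound plus 1 uM carbachol for 5 h, 37 °C.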

[11] = biological target: Cytochrome P450 3A4 (Homo sapiens) (UniProt P08684); test: qHTS Assay for Activators of Cytochrome P450 3A4 (AID 885); further: nearly all actives have a fitted effect of over 65% in size
In short: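 CYP3A4 activity: Luciferin-PPXE O-dealkylation, 25uM substrate, 200mM KPO4, RT throughout. Read-out is luciferase luminescence; higher values reflect activation.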

[12] = biological target: ATP-dependent 6-phosphofructokinase (Trypanosoma brucei brucei) (UniProt O15648); test: qHTS Assay to Find Inhibitors of T. brucei phosphofructokinase: hit validation (AID 492961)
In short: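 In this biochemical qHTS validation, titrated compounds were tested against 1.25 nM PFK with 0.1 mM ATP and 0.5 mM F6P. Percent activity came from controls lacking or containing enzyme.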

[13] = biological target: Ubiquitin carboxyl-terminal hydrolase 1 (Homo sapiens) (UniProt O94782); test: Inhibitors of USP1/UAF1: Pilot qHTS (AID 504865);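 further: rhodamine fluorescence freed from ubiquitin-rhodamine substrate followed over time; top concentration of the series differs between compounds; on the % scale 0 is the no-effect control and ±100 the full control effect; nearly all actives have a fitted effect of over 35% in size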
In short: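 1nM USP1/UAF1 + cpd, 15 min RT; start w/ Ub-Rho 150nM final; kinetic FL 480/540 nm, 6 reads q60 s. Buffer 50mM HEPES pH 7.8, 0.5mM EDTA, 1mM TCEP, 0.01% Tween-20, 0.1 mg/ml BSA.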

[14] = biological target: Luciferin 4-monooxygenase (Photinus pyralis) (UniProt P08659); test: Biochemical firefly luciferase enzyme assay for NPC (AID 624030);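 further: purified P. pyralis luciferase at 10 nM with luciferin and ATP substrate; 0% = DMSO and -100% = full luciferase inhibition by PTC124 control; nearly all actives have a fitted effect of over 70% in size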
In short: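 Direct inhibition of firefly luciferase enzyme (10 nM final, 50 mM Tris Acetate) assessed by luminescence within 5 minutes. Percent activity scaled between DMSO and PTC124 positive control, with concentration-effect curves classified by fit quality and response.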

[15] = S16 Schwann cell PMP22 intronic element firefly luciferase assay (AID 624032); further: nearly all actives have a fitted effect of over 30% in size; further: potency means the concentration at half of the fitted maximal effect;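 on activity change, negative = inhibition: plate controls were DMSO for no effect and PTC124 positive control mean for full effect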
In short: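 Luciferase reporter of PMP22 intronic-element expression in stably transfected S16 rat Schwann cells, read by ONE-Glo luminescence after 24 h compound exposure at 37 C. Activity scaled between DMSO (0%) and positive-control PTC124; concentration-effect curves quality-classified.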

[16] = qHTS profiling for inhibitors of Plasmodium falciparum proliferation (AID 504749);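 further: 0% = DMSO vehicle and full inhibition = artemisinin control; nearly all actives have a fitted effect of over 60% in size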; conditions: P. falciparum in erythrocytes, SYBR Green DNA, 72 h, at 12.8 µM (top of the series)
In short: (§1)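 SYBR Green fluorescence of parasite DNA, read after lysis and overnight dark incubation, measured growth over 72 h in erythrocyte culture at 0.3% parasitemia and 2.5% hematocrit. Data normalised to DMSO and 0.29 uM artemisinin, with plate-drift correction.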

C2A = test: as above; conditions: P. falciparum in erythrocytes, SYBR Green DNA, 72 h; series mostly up to 28.7 µM
In short: as §1

CP192 = test: as above; conditions: P. falciparum in erythrocytes, SYBR Green DNA, 72 h; series mostly up to 28.7 µM
In short: as §1

CP262 = test: as above; conditions: P. falciparum in erythrocytes, SYBR Green DNA, 72 h; series mostly up to 28.7 µM
In short: as §1

FAB9 = test: as above; conditions: P. falciparum in erythrocytes, SYBR Green DNA, 72 h; series mostly up to 28.7 µM
In short: as §1

[17] = measured here: cell count channel max response
[18] = measured here: lipid channel max response

Glucocorticoid receptor (Homo sapiens), sequence (P04150 whole entry, looked up, the tested form may be a part): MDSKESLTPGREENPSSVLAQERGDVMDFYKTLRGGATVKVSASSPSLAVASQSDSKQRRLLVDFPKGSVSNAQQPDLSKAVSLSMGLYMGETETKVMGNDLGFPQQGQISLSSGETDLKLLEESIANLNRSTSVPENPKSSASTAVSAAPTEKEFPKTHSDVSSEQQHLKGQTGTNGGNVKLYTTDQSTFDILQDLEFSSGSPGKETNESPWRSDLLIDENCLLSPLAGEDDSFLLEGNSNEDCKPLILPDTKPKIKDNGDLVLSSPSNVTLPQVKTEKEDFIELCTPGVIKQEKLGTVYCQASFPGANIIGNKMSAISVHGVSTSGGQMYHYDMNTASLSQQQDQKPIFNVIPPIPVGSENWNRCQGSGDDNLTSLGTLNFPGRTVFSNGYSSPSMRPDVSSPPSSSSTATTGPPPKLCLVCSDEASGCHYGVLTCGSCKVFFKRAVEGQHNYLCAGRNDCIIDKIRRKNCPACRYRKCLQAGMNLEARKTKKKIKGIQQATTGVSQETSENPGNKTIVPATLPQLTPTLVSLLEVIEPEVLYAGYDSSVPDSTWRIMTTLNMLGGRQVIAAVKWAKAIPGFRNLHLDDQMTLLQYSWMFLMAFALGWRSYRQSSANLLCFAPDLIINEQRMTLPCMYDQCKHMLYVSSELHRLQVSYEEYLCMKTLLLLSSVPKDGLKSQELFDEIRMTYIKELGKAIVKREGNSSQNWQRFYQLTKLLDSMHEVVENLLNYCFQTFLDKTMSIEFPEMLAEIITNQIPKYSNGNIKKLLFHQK
Lysosomal acid glucosylceramidase (Homo sapiens), sequence (P04062 whole entry, looked up): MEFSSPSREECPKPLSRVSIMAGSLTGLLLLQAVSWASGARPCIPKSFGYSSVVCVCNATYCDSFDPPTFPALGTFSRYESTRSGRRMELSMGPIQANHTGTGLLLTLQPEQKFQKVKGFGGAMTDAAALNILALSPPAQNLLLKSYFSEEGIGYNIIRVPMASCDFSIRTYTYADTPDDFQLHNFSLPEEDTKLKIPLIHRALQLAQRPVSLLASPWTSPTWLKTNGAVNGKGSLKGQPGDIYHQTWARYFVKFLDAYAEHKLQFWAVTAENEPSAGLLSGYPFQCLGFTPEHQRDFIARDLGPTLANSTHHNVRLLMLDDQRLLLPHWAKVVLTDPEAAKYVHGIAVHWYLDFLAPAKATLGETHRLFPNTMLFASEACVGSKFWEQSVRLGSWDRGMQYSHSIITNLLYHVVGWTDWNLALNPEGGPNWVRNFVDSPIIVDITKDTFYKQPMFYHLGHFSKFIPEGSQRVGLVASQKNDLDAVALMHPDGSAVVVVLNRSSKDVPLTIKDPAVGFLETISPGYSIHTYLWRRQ
3',5'-cyclic-AMP phosphodiesterase 4B (Homo sapiens), sequence (Q07343 whole entry, looked up): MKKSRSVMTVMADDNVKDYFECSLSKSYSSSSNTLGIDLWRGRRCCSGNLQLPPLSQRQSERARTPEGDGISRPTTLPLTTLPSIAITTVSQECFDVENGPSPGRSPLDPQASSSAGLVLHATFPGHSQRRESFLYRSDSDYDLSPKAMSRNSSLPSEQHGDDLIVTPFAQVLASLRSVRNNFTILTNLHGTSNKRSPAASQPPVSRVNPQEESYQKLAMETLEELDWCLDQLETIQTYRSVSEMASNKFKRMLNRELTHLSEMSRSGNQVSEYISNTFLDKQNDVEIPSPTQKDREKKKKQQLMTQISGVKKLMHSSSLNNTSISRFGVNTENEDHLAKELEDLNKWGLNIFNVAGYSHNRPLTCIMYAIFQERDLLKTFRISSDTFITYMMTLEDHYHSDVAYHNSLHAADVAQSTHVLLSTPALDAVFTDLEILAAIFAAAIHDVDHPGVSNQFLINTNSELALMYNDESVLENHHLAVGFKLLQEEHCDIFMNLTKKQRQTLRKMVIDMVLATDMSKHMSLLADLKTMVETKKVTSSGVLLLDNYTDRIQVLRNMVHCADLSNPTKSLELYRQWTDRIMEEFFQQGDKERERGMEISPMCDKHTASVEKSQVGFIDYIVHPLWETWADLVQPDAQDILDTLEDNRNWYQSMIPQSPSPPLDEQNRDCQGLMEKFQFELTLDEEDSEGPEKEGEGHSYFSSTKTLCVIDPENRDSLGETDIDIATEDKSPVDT
Cytochrome P450 1A2 (Homo sapiens), sequence (P05177 whole entry, looked up): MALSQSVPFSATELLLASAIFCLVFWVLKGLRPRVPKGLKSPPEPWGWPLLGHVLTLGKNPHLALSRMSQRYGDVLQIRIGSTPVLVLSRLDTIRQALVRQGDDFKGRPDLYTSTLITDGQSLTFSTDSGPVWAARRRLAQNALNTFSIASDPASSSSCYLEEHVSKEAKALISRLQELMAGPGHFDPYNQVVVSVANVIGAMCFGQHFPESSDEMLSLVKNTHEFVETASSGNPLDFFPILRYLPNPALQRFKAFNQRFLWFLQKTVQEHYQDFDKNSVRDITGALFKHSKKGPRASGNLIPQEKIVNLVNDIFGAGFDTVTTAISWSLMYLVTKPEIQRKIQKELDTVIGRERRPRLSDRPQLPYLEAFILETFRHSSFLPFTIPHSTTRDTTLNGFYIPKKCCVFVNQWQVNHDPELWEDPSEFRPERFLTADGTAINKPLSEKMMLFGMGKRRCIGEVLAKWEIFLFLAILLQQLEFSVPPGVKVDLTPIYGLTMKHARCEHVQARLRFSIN
Cytochrome P450 3A4 (Homo sapiens), sequence (P08684 whole entry, looked up): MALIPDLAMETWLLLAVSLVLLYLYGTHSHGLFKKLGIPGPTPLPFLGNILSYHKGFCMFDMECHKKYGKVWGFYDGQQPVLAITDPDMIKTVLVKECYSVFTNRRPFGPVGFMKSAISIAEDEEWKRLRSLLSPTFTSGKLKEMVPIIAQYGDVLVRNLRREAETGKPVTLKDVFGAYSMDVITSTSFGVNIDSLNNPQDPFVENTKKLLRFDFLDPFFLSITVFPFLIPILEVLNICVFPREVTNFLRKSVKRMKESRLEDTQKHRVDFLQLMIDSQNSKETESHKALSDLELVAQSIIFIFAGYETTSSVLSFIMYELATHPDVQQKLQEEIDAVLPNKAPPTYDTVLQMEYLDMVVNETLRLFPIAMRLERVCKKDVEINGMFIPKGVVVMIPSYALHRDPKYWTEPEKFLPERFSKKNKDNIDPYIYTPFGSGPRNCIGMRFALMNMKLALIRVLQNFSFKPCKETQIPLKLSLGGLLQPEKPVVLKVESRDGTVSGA
Luciferin 4-monooxygenase (Photinus pyralis), sequence (P08659 whole entry, looked up): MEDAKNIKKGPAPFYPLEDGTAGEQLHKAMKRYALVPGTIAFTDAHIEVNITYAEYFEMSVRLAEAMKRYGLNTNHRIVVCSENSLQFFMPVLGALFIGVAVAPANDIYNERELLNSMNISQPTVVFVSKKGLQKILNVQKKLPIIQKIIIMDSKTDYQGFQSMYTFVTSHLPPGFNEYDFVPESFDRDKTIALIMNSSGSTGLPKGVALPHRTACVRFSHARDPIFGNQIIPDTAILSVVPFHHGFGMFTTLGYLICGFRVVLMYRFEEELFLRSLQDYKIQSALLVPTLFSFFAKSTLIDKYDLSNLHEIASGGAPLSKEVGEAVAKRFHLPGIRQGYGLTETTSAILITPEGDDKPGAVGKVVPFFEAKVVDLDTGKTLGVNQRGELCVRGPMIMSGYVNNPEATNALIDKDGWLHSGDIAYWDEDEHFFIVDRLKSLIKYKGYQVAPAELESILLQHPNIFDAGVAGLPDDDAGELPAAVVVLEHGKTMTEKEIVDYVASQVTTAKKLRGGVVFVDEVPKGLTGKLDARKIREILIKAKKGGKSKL
ATP-dependent 6-phosphofructokinase (Trypanosoma brucei brucei), sequence (O15648 whole entry, looked up): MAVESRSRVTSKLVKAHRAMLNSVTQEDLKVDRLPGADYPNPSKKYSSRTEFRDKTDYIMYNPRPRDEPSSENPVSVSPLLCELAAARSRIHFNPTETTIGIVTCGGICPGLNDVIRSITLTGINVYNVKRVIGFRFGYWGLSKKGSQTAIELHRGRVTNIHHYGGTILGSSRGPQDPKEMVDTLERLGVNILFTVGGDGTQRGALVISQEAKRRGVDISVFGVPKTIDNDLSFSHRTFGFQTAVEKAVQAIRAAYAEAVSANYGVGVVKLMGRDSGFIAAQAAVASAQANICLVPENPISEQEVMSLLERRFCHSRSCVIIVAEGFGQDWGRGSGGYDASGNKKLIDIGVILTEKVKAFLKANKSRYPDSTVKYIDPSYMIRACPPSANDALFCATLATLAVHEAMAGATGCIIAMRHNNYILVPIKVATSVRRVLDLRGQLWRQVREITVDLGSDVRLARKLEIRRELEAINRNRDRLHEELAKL
Ubiquitin carboxyl-terminal hydrolase 1 (Homo sapiens), sequence (O94782 whole entry, looked up): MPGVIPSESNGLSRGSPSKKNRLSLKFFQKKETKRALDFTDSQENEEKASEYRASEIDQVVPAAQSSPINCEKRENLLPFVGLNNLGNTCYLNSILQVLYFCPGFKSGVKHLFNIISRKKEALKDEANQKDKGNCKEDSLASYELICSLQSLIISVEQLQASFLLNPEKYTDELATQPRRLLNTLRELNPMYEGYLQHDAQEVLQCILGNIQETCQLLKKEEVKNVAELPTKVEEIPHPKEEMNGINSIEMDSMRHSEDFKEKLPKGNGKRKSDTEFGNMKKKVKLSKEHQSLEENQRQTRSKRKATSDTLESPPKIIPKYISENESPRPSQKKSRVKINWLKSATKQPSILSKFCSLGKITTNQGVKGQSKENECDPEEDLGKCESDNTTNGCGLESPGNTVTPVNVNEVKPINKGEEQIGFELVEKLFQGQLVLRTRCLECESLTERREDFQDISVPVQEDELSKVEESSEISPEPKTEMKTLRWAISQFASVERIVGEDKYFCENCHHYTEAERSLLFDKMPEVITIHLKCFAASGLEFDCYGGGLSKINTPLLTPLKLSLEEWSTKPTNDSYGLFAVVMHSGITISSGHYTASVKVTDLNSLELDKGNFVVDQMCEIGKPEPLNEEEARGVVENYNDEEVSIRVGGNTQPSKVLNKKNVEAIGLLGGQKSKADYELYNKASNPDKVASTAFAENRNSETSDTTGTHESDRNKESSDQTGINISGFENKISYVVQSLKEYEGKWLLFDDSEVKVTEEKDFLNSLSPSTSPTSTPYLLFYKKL

O=C(O)CNCP(=O)(O)O
20.1%: max response [8, 18]
16.5%: max response [8, 17]
inactive: Potency [1] > 11.4 µM | outcome [2] | outcome [3] | Potency [4] > 46 µM | Potency [5] > 9.22 µM | activity change, negative = inhibition [6] 1.05% [at 11.4 µM] | Potency [7] | activity change, negative = inhibition ([8]; at 57.5 µM (top of the series)) 2.6%

CN1CC[C@@]2(CCCN(C(=O)c3ccco3)C2)C1
inactive: Potency [1] > 11.4 µM | outcome [2] | Potency [9] | activity change, negative = inhibition ([10]; at 7.69 µM (top of the series)) -15.5% | outcome [3] | Potency [5] > 46 µM | Potency [11] | activity change, negative = inhibition ([8]; at 57.5 µM (top of the series)) 5.37%
19.3%: max response [8, 18]
10.7%: max response [8, 17]

C[C@@]12CC[C@H]3[C@@H](CC[C@@H]4C[C@H]5S[C@H]5C[C@]43C)[C@H]1CC[C@H]2O
active: Potency [9] 0.0251 µM | Potency [15] 7.75 µM
-19.3%: max response [8, 17]
-23.9%: max response [8, 18]
inactive: outcome [2] | activity change, negative = inhibition ([10]; at 17.2 µM (top of the series)) -8.3% | outcome [3] | Potency [4] > 20.6 µM | Potency [5] > 20.6 µM | outcome [6] | Potency [7] | Potency [11] | activity change, negative = inhibition ([8]; at 25.7 µM (top of the series)) -4.67% | Potency [12] | Potency [13] | Potency [14] | activity, negative = inhibition ([16]; parasite line A) 2.41% | activity, negative = inhibition ([16]; parasite line B) 1.96% | Potency (C2A) | Potency (CP192) | Potency (CP262) | Potency (FAB9)

O=C(Nc1cccc(F)c1)N1CCC2(CC1)CCN(C(=O)Oc1ccccc1)CC2
-23.3%: max response [8, 17]
inactive: Potency [1] > 11.4 µM | outcome [2] | Potency [9] | activity change, negative = inhibition ([10]; at 7.69 µM (top of the series)) 12% | outcome [3] | Potency [5] > 46 µM | outcome [6] | Potency [7] | activity change, negative = inhibition ([8]; at 57.5 µM (top of the series)) -7.04%
-28%: max response [8, 18]

C[C@@]12CCC(=O)C=C1C=C[C@H]1[C@H]3CC[C@](O)(CCC(=O)O)[C@]3(C)CC[C@@H]12
-7.2%: max response [8, 17]
-8.17%: max response [8, 18]
inactive: outcome [2] | Potency [9] | activity change, negative = inhibition ([10]; at 17.2 µM (top of the series)) -1.71% | outcome [3] | Potency [4] > 20.6 µM | Potency [5] > 20.6 µM | outcome [6] | Potency [7] | activity change, negative = inhibition ([8]; at 25.7 µM (top of the series)) -0.688% | Potency [12] | Potency [13] | Potency [14] | Potency [15] | activity, negative = inhibition ([16]; parasite line A) 9.22% | activity, negative = inhibition ([16]; parasite line B) 6.42% | Potency (C2A) | Potency (CP192) | Potency (CP262) | Potency (FAB9)

CN1CCCC2(CCN(C(=O)c3ccncc3)CC2)C1
15.5%: max response [8, 17]
inactive: Potency [1] > 11.4 µM | outcome [2] | Potency [9] | activity change, negative = inhibition ([10]; at 7.69 µM (top of the series)) -16.6% | outcome [3] | Potency [5] > 46 µM | outcome [6] | activity change, negative = inhibition ([8]; at 57.5 µM (top of the series)) 2.07%
19.9%: max response [8, 18]
